Here are results for nine compounds from PubChem BioAssay (Tox21).

Experiment [1] is described as follows: A CellTox Green Cytotoxicity Assay to monitor cytotoxicity in HepG2 cells - 0 hour (AID 1224882). Note: nearly all actives have a fitted effect of over 35% in size. A digest of the protocol: (§1)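 Measurements at 0, 8, 16, 24, 32 and 40 h of treatment captured CellTox Green fluorescence in HepG2 cells that had been co-plated with reagent and preincubated 5 h at 37 C/5% CO2.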
Experiment [2] is described as follows: A CellTox Green Cytotoxicity Assay to monitor cytotoxicity in HepG2 cells - 32 hour (AID 1224883). Note: nearly all actives have a fitted effect of over 50% in size. Note: potency is the fitted concentration of half-maximal effect. A digest of the protocol: as §1
Experiment [3] is described as follows: qHTS RealTime-Glo MT Cell Viability Assay in HEK293 cells - 24 hour (AID 1224886). Note: top concentration of the series differs between compounds; nearly all actives have a fitted effect of over 50% in size. A digest of the protocol: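 Luminescence generated by NanoLuc from substrate produced by living HEK293 cells served as the viability signal. Each value reflects the reading at its stated time point during continuous 40 h compound exposure at 37 C.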
In general terms: In qHTS, concentration-response curves come from the screen itself.

Experiment [4] can be described thus: qHTS RealTime-Glo MT Cell Viability Assay in HEK293 cells - 8 hour (AID 1224887). Note: top concentration of the series differs between compounds; nearly all actives have a fitted effect of over 50% in size. The gist of the method: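 HEK293 + NanoLuc + prosubstrate, 600 cells/well; 5 h, 37 C/5% CO2; compound 23 nL in DMSO by pintool; 37 C; luminescence read at 0, 8, 16, 24, 32 and 40 h time points.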
The nature of experiment [5]: A CellTox Green Cytotoxicity Assay to monitor cytotoxicity in HEK293 cells - 16 hour (AID 1224888). Note: nearly all actives have a fitted effect of over 35% in size. The gist of the method:
(§2)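 Tox21 screen in HEK293: membrane-impermeant cyanine dye fluoresces on binding dead-cell DNA; compound pinned 5 h post-seeding, plates held at 37 C, signal read repeatedly through 40 h.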

A short description of experiment [6]: qHTS RealTime-Glo MT Cell Viability Assay in HepG2 cells - 0 hour (AID 1224889). Note: nearly all actives have a fitted effect of over 50% in size. The gist of the method:
(§3)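 Tox21 10K library screened in qHTS format on HepG2 cells carrying RealTime-Glo reagents. Compounds were added after a 5 h preincubation, and the luminescent signal from continuous culture was measured repeatedly during 40 h treatment.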

Experiment [7] can be described thus: A CellTox Green Cytotoxicity Assay to monitor cytotoxicity in HepG2 cells - 8 hour (AID 1224890). Note: nearly all actives have a fitted effect of over 45% in size. A digest of the protocol: as §1
Experiment [8] is described as follows: qHTS assay to identify small molecule antagonists of the estrogen receptor alpha (ER-alpha) signaling pathway using the BG1 cell line in the presence of 0.1 nM 17-beta-estradiol - cell viability counter screen (AID 1259241). Note: nearly all actives have a fitted effect of over 40% in size. The gist of the method: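 VM7Luc4E2, 4,000 cells/well, phenol red-free medium + 10% charcoal-stripped FBS; 24 hr plating; cpd + 0.1 nM E2 final, 22 hr 37C/5% CO2; CellTiter-Fluor 30 min, fluorescence.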

Experiment [9] can be described thus: qHTS assay to identify small molecule antagonists of the androgen receptor (AR) signaling pathway using the MDA cell line in the presence of 0.5 nM R1881 - cell viability counter screen (AID 1259242). Note: nearly all actives have a fitted effect of over 45% in size. A digest of the protocol: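 Concentration-response screen of compounds for toxicity in MDA-kb2 reporter cells: 16 hr at 37C with 0.5 nM R1881, endpoint live-cell protease fluorescence measured in the reporter wells.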

The target of experiment [10] is Estrogen receptor (Homo sapiens) (UniProt P03372). The experiment is described as follows: qHTS assay to identify small molecule antagonists of the estrogen receptor alpha (ER-alpha) signaling pathway using the BG1 cell line in the presence of 0.1 nM 17-beta-estradiol (AID 1259244). Note: nearly all actives have a fitted effect of over 50% in size. The gist of the method: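 Compounds were tested against 0.1 nM (final) 17beta-estradiol in VM7Luc4E2 cells, which express full-length ER-alpha and an ERE-luciferase reporter; luminescence was recorded following 22 h exposure.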

A short description of experiment [11]: qHTS assay to identify small molecule HDAC inhibitors (AID 1259364).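 Note: wild-type HCT-116 cells with endogenous class I/II HDAC activity; top concentration of the series differs between compounds; nearly all actives have a fitted effect of over 45% in size.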 A digest of the protocol:
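Screening used wild-type human colon HCT-116 cells incubated overnight, dosed with compounds for 2 hours, and assayed with a homogeneous luminogenic HDAC I/II reagent for 30 minutes at room temperature.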

Experiment [12] can be described thus: qHTS assay to identify small molecule HDAC inhibitors - cell viability counter screen (AID 1259365). A digest of the protocol:
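Luminescence from CellTiter-Glo, developed 30min at room temperature, reports viability of wild-type HCT-116 cells treated 2hr with compounds at 37 C and 5% CO2 after overnight plating.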

Experiment [13] can be described thus: qHTS assay to identify small molecule agonists of the sonic hedgehog signaling (Shh) pathway - cell viability counter screen (AID 1259366). Note: nearly all actives have a fitted effect of over 50% in size. Note: potency is the fitted concentration of half-maximal effect. A digest of the protocol: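 Cytotoxicity counter screen run in the same wells as the Shh reporter assay. NIH/3T3 cells carrying a Gli1 response element–driven luciferase were treated with DMSO-dissolved compounds for 24hr, and live-cell protease activity was measured with CellTiter-Fluor.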

Experiment [14] is described as follows: qHTS assay to identify small molecule antagonists of the sonic hedgehog signaling (Shh) pathway - cell viability counter screen (AID 1259367). Note: nearly all actives have a fitted effect of over 55% in size. A digest of the protocol:
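Fluorescence read-out (CellTiter-Fluor, 1 hr at 37C) taken after 23 hr compound treatment of 3T3 Gli1-Luc cells stimulated with conditioned medium. Cells were seeded at 2,000 per well and pre-incubated 4 hr.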

Experiment [15] can be described thus: qHTS assay to identify small molecule agonists of the sonic hedgehog signaling (Shh) pathway (AID 1259368; calls by dose curve;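 note: NIH/3T3-derived 3T3Gli1-Luc cells carrying a stable Gli1-driven firefly luciferase reporter; series mostly up to about 92 µM; nearly all actives have a fitted effect of over 15% in size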). The gist of the method:
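Hedgehog pathway agonism scored by increased firefly luciferase luminescence in 3T3Gli1-Luc cells treated 24 hr at 37 C; detection used a 30 min room-temperature reagent incubation.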

Experiment [16] is described as follows: qHTS assay to identify small molecule antagonists of the sonic hedgehog signaling (Shh) pathway (AID 1259369; calls by dose curve; note: nearly all actives have a fitted effect of over 45% in size). A digest of the protocol:
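NIH/3T3 stable Gli1-Luc clone, 2,000 cells/well, 4hr settle; cpd + conditioned medium 24hr; Luc reagent 30min RT; luminescence.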

A short description of experiment [17]: qHTS assay to identify small molecule phospholipidosis (PLD) inducers (AID 1259344; active = well fitted curve in the direction sought with a large enough effect; an effect the other way counts as inactive or inconclusive). The gist of the method:
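Read-out is LipidTOX Red fluorescence (ex 595/em 615) imaged in HepG2 cells after 24 h compound exposure at 37 C, with Hoechst nuclear counterstain (ex 352/em 461) allowing per-cell normalisation.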

Experiment [18] deals with Androgen receptor (Homo sapiens) (UniProt P10275). The experiment is described as follows: qHTS assay to identify small molecule antagonists of the androgen receptor (AR) signaling pathway using the MDA cell line in the presence of 0.5 nM R1881 (AID 1259243). Note: nearly all actives have a fitted effect of over 50% in size. The gist of the method:
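With R1881 held at 0.5 nM (final), compound effects on MMTV-luciferase expression in MDA-kb2 cells were scored by luminescence after a 16 hr, 37C incubation.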

Experiment [19] can be described thus: A CellTox Green Cytotoxicity Assay to monitor cytotoxicity in HEK293 cells - 8 hour (AID 1224884). Note: nearly all actives have a fitted effect of over 35% in size. A digest of the protocol:
as §2

Experiment [20] can be described thus: qHTS RealTime-Glo MT Cell Viability Assay in HepG2 cells - 16 hour (AID 1224885). Note: nearly all actives have a fitted effect of over 50% in size. The gist of the method: as §3

Values without a mark were called inactive. Inconclusive results are not listed. Calls of active or inactive are those of the source. Unless noted, calls come from the whole dose curve; as a rule, active = well fitted curve in the direction sought with a large enough effect in the repeat runs; inconclusive = weak or mixed curves; inactive = no such curve, though single readings can be large; an effect the other way counts as inactive or inconclusive.

Androgen receptor (Homo sapiens), sequence (P10275 whole entry, looked up): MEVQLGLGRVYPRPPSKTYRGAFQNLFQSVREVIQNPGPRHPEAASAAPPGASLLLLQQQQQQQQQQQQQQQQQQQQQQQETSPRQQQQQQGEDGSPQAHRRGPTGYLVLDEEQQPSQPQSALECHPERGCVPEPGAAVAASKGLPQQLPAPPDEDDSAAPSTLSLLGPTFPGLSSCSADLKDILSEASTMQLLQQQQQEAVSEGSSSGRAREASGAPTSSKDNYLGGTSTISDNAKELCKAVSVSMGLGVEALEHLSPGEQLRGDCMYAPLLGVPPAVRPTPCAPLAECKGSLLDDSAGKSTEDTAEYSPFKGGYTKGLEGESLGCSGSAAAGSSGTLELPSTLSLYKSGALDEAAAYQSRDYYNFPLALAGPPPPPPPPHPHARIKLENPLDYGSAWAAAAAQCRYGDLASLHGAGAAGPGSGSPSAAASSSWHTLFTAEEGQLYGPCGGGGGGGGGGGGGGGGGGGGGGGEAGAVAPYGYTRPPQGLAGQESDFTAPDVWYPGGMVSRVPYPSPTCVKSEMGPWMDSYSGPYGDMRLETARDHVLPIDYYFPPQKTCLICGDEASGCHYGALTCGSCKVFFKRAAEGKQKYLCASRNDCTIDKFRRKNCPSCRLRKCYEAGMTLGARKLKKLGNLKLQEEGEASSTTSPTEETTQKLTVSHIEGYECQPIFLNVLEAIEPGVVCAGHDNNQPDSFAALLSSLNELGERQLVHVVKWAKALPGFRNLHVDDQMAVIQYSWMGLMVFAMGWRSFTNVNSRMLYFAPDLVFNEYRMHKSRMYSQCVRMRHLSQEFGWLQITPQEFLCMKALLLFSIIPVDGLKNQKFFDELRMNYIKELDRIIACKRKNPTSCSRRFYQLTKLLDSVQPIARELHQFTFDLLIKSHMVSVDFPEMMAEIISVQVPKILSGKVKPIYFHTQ
Estrogen receptor (Homo sapiens), sequence (P03372 whole entry, looked up): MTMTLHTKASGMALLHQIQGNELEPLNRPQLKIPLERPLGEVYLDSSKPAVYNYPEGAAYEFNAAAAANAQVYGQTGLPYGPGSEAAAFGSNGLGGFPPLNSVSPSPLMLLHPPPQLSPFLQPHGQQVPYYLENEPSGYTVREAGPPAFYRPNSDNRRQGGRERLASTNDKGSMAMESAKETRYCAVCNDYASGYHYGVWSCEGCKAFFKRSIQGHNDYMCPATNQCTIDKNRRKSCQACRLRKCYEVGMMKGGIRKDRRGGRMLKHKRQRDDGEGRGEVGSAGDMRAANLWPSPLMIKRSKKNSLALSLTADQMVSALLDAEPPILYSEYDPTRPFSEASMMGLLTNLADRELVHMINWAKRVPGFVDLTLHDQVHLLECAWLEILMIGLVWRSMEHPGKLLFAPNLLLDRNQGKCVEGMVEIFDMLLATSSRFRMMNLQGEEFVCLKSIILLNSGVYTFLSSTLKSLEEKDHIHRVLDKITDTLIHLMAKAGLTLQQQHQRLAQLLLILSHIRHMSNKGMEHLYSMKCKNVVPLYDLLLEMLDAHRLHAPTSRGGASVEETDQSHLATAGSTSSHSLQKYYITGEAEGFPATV

Consider `C=CCCCCCCCCC(=O)OCC`, for which the Potency result in [1], in experiment [2], in [3], in experiment [4], in experiment [6] and in [11] was “inactive” in each case. Besides, the Potency entry in experiment [13], in experiment [14] and in experiment [16] was “inactive” throughout. The outcome in [5], in experiment [7], in experiment [8], in experiment [9], in [10] and in experiment [12] was inactive. For the same compound, in [15], the call was inactive.

Take `COc1cc2c(cc1OC)-c1cc3ccc(OC)c(OC)c3c[n+]1CC2`: the Potency entry in experiment [1], in [2], in experiment [4], in experiment [6], in experiment [11] and in experiment [13] was “inactive” in each case. Also, the Potency entry in [14] and in experiment [16] was “inactive” in each case. The compound was classed as inactive in experiment [5], in experiment [7], in experiment [8], in [12] and in experiment [15].

For the compound `CCCc1ncc(C[n+]2ccccc2C)c(N)n1`, the Potency entry in experiment [1], in experiment [2], in experiment [3], in experiment [4], in experiment [6] and in experiment [11] was “inactive” throughout. Also, the Potency result in experiment [13], in [14] and in [16] was “inactive” throughout. Moreover, the compound was classed as inactive in experiment [5], in experiment [7], in experiment [8], in experiment [9], in [17] and in [15].

As to `CC(=O)O[C@@]12CO[C@@H]1C[C@H](O)[C@@]1(C)C(=O)[C@H](O)C3=C(C)[C@@H](OC(=O)[C@H](O)[C@@H](NC(=O)OC(C)(C)C)c4ccccc4)C[C@@](O)([C@@H](OC(=O)c4ccccc4)[C@H]21)C3(C)C`, the Potency entry in experiment [1], in experiment [4], in [6], in [18] and in [11] was “inactive” throughout. Besides, the Potency in experiment [2] was 0.0067 µM (active); in [13], 6.68 µM (active). The call in experiment [5], in [7], in experiment [8], in experiment [9], in [10] and in [17] was inactive. Also, the compound was called inactive in [12] and in experiment [15].

As for `CC(C)C(=O)OC(=O)C(C)C`, the Potency entry in experiment [1], in experiment [2], in experiment [3], in experiment [4], in experiment [6] and in experiment [11] was “inactive” in each case. Moreover, the Potency result in [13], in experiment [14] and in experiment [16] was “inactive” each time. Moreover, the compound was called inactive in [5], in experiment [7], in [8], in experiment [9] and in [12].

Turning to `CCCOC(=O)CC`, the Potency result in experiment [2], in experiment [3], in experiment [4], in experiment [6], in experiment [18] and in experiment [11] was “inactive” each time. Also, the Potency result in experiment [13], in experiment [14] and in [16] was “inactive” throughout. Moreover, the outcome in [19], in [20], in experiment [5], in experiment [7], in experiment [8] and in [9] was inactive. The result in [10], in [12] and in experiment [15] was inactive.

On to `O=C(O)Cc1csc(-c2ccc(Cl)cc2)n1`, for which the Potency entry in experiment [2], in [3], in [4], in experiment [6], in [18] and in experiment [11] was “inactive” in each case. The Potency entry in [13] and in experiment [16] was “inactive” throughout. The outcome in experiment [19], in [20], in [5], in experiment [7], in experiment [8] and in experiment [9] was inactive. Moreover, the outcome in experiment [10], in [17] and in experiment [15] was inactive.

For the compound `CC(=O)c1ccc2ccccc2c1`, the Potency result in [1], in [3], in experiment [4], in [6], in [11] and in experiment [13] was “inactive” each time. For the same compound, the Potency result in experiment [16] was “inactive”. The compound was called inactive in [19], in [20], in experiment [5], in [9] and in experiment [15].

Consider `Cc1c(N)c(=O)n(-c2ccccc2)n1C`, for which the Potency entry in [1], in experiment [3], in experiment [4], in [6], in experiment [11] and in experiment [13] was “inactive” in each case. In addition, the Potency entry in experiment [14] and in experiment [16] was “inactive” each time. Also, the compound was called inactive in [19], in experiment [20], in [5], in experiment [7], in experiment [8] and in [9]. Besides, the compound was classed as inactive in experiment [17] and in experiment [12].
